Gli-Sufu block = Gli-Sufu pathway antagonism; inhibition, % at 5 µM; actives 0.74% (n = 340,000); Sufu-KO-LIGHT fibroblasts, Gli luciferase reporter luminescence;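 active = inhibition above about 55%, limit read from the data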
CSC inhib = cancer stem cell inhibition. cancer stem cell-like cells viability, luminescence. inhibition, % at 7.5 µM. actives 1.1% (n = 300,000). AID 2717; in the data active = inhibition above about 75%; inconclusive = no clear call, values can overlap the other calls; tested in HMLE shEcad cells
697 NFkB inh = lowers PMA/ionomycin-induced NF-kB signal in 697 B cells. actives 0.33% (n = 330,000). inhibition, % at 4 µM. 697 B-cell NF-kB luciferase reporter, 16 h. AID 435022; in the data active = inhibition above about 35%
Beta cell apopt = beta cell apoptosis inhibition. actives 0.8% (n = 300,000). INS-1E cytokine-induced death, ATP luminescence, 48 h; percent of positive-control rescue, neutral wells zero. protection from apoptosis, % (no concentration beside the values);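 active = Every replicate reaches about 75%, or at least half do and their mean reaches it too, limit read from the data; inconclusive = At least half of replicates reach the limit but their mean does not; inactive = Under half of replicates reach the limit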;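 also: higher means more ATP so stronger rescue from cytokine killing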
Jurkat NFkB inh = inhibitors of the PMA/ionomycin-induced NF-kB reporter in Jurkat cells | inhibition, % at 4 µM | actives 0.53% (n = 330,000) | AID 435003 | PMA/ionomycin-induced NF-kB luciferase reporter, luminescence; in the data active = inhibition above about 50%
Mdm2 MdmX PPI = human Mdm2/MdmX binding inhibition; O15151+Q00987; SaOS-2 split-luciferase Mdm2/MdmX complementation, luminescence; inhibition, % at 8 µM; actives 3% (n = 330,000); AID 485346;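 active = inhibition of at least 50% at 8 µM in the primary screen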
Jurkat NFkB conf = inhibitors of the PMA/ionomycin-induced NF-kB reporter in Jurkat cells, retest; shares compounds with Jurkat NFkB inh; Jurkat NF-kB luciferase, 16 h; inhibition, % at 4 µM; actives 27% (n = 2,700); AID 435020;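 active = inhibition reaching about 45% at 4 µM in either replicate, limit read from the data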
697 NFkB conf = lowers PMA/ionomycin-induced NF-kB signal in 697 B cells | shares compounds with 697 NFkB inh | 697 B-cell NF-kB luciferase, 16 h | inhibition, % at 4 µM | actives 35% (n = 2,000) | AID 449746; in the data active = inhibition mostly above about 28%, no sharp cut-off; inactive = mostly below about 22%
Mdm2 MdmX conf = confirmation of human Mdm2/MdmX interaction inhibitors; shares compounds with Mdm2 MdmX PPI; Mdm2-MdmX binding, luminescent assay; inhibition, % at 8 µM; actives 55% (n = 10,000); AID 489028; in the data active = inhibition above about 40%
FLuc counter = inhibits full-length luciferase, flagging false Mdm2/MdmX hits | SaOS-2 full-length luciferase counterscreen, luminescence | AID 504607 | actives 77% (n = 6,200) | shares compounds with Mdm2 MdmX PPI | inhibition, % at 8 µM;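 active = mean inhibition at 8 µM reaching about 37%, which flags the compound as non-specific, limit read from the data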;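 also: p53-null SaOS-2 cells with luciferase driven by a doxycycline-inducible promoter; compound on cells about two nights before reading with doxycycline added after day one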
Of the large screens only hits and unclear results are named; the others gave an inactive call (follow-up assays come after a bar, where shown); ! = a repeat was not active. An excerpt weighted towards active compounds, which were near 4.5% of everything screened.

Cc1ccc(-n2nc(C)c(NC(=O)CCl)c2C)cc1C	Jurkat NFkB inh 64.4, Mdm2 MdmX PPI 75.8 | Jurkat NFkB conf inactive | Mdm2 MdmX conf 88.0 | FLuc counter inactive
Cc1ccc(-c2cc3c(N=O)c4ccccc4c-3n[nH]2)cc1	Gli-Sufu block 58.6, CSC inhib 86.7, 697 NFkB inh 57.8, Jurkat NFkB inh 67.2, Mdm2 MdmX PPI 92.8 | Jurkat NFkB conf 72.3 | 697 NFkB conf inactive | Mdm2 MdmX conf 89.0 | FLuc counter 46.1
CCCc1cc(-c2ccc3c(c2)COc2c4ccccc4nn2-3)on1	none | Jurkat NFkB conf inactive
Cc1ccccc1OCC(=O)O/N=C(\N)c1ccncc1	none
Cc1[nH]n(-c2ccccc2)c(=O)c1/C=N/Nc1nncc(-c2ccccc2)n1	Gli-Sufu block 85, CSC inhib 110, Beta cell apopt 91, Jurkat NFkB inh 55, Mdm2 MdmX PPI 88 | Jurkat NFkB conf inactive | Mdm2 MdmX conf 86 | FLuc counter 55
Cc1ccccc1OCC(=O)NCC(=O)OCc1ccc(Br)cc1	none
COC(=O)CSc1nc2cc3c(cc2cc1C#N)OCO3	none | Jurkat NFkB conf inactive
C/C(=N\NC(=O)c1cccc2ccccc12)c1ccccn1	Gli-Sufu block 79.9, Jurkat NFkB inh 95.3, Mdm2 MdmX PPI 95.9 (no result: CSC inhib, Beta cell apopt) | Jurkat NFkB conf inactive | Mdm2 MdmX conf inactive | FLuc counter inactive
O=[N+]([O-])c1nn(-c2ccc3c(c2)OCCO3)n(O)c1=Nc1ccccc1	Jurkat NFkB inh 71, Mdm2 MdmX PPI 91 (no result: Gli-Sufu block) | Jurkat NFkB conf 89 | Mdm2 MdmX conf 95 | FLuc counter 53
NC(N)=N/N=C/c1ccc(OS(=O)(=O)c2ccccc2)cc1	Jurkat NFkB inh 50, Mdm2 MdmX PPI 57 | Jurkat NFkB conf inactive | Mdm2 MdmX conf inactive | FLuc counter 82
Nc1c(-c2ccc(Cl)cc2)cnc2c(-c3ccc(F)cc3)cnn12	none | Jurkat NFkB conf inactive | 697 NFkB conf inactive
COc1ccc2cc3cc(C(=O)N4CCCCC4C)oc3nc2c1 (centres undefined)	none | Jurkat NFkB conf inactive
COc1cccc(N/C=C/C(=O)c2ccc(C)cc2)c1	none | Jurkat NFkB conf inactive | 697 NFkB conf inactive
O=C(Cc1cccc(C(F)(F)F)c1)Nc1cc(S(=O)(=O)N2CCOCC2)ccc1N1CCCC1	none
O=S(=O)(Nc1cccc2ncccc12)c1cccs1	Gli-Sufu block 87, Jurkat NFkB inh 80, Mdm2 MdmX PPI 74 | Jurkat NFkB conf 64 | Mdm2 MdmX conf 100 | FLuc counter 52
COc1oc(C(=O)NC2CCCCC2)c(-c2ccc(Cl)cc2)c1S(=O)(=O)c1ccccc1	none (no result: CSC inhib, 697 NFkB inh, Beta cell apopt, Jurkat NFkB inh, Mdm2 MdmX PPI)
Cc1csc(SCC(=O)NCc2ccccc2)n1	none
CCCC(=O)Nc1ccc(-c2nc3cc(C)ccc3o2)cc1	none | Jurkat NFkB conf inactive | 697 NFkB conf inactive
CCS(=O)(=O)c1ncc(Cl)c(C(=O)Nc2ccc(S(=O)(=O)N(C)c3ccccc3)cc2)n1	CSC inhib 98, Beta cell apopt 105, Jurkat NFkB inh 75, Mdm2 MdmX PPI 98 | Jurkat NFkB conf inactive | Mdm2 MdmX conf 100 | FLuc counter 51
COc1ccc(N/N=C/c2c(C(=O)O)ccc3ccccc23)cc1	CSC inhib 109, Beta cell apopt 116, Jurkat NFkB inh 54, Mdm2 MdmX PPI 86 | Jurkat NFkB conf inactive | Mdm2 MdmX conf 90 | FLuc counter inactive
O=C(Cc1nc(=O)c2ccccc2s1)Nc1ccccc1	none | Jurkat NFkB conf inactive | 697 NFkB conf inactive
Cc1cccn2cc(-c3ccc(Cl)cc3)nc12	none | Jurkat NFkB conf inactive
CCOc1ccc(-c2cc(CCCC(=O)Nc3cccc(OC)c3)no2)cc1	697 NFkB inh 48, Jurkat NFkB inh 56, Mdm2 MdmX PPI 54 | Jurkat NFkB conf 61 | 697 NFkB conf 48 | Mdm2 MdmX conf 45 | FLuc counter 61
O=C(CCNC(=O)c1ccc([N+](=O)[O-])cc1)NC1CCCCCC1	none
CCOc1ccc(-c2nc(-c3ccccc3C)no2)cc1	none (no result: Gli-Sufu block) | Jurkat NFkB conf inactive | 697 NFkB conf inactive
COc1ccc(NC(=O)c2cc(S(=O)(=O)N3CCCCC3)c[nH]2)cc1Cl	none
CCCN1C=CC(=C2C(=O)c3ccccc3C2=O)C=C1	Gli-Sufu block 79, 697 NFkB inh 44, Jurkat NFkB inh 69, Mdm2 MdmX PPI 88 | Jurkat NFkB conf 75 | 697 NFkB conf inactive | Mdm2 MdmX conf 94 | FLuc counter 55
O=C(CC(Nc1ccc(F)cc1)C(=O)O)c1ccccc1 (centres undefined)	none | Jurkat NFkB conf inactive
Cc1cccnc1Nc1nc(-c2ccccc2)cs1	none (no result: Beta cell apopt) | Jurkat NFkB conf inactive | 697 NFkB conf inactive
CCn1c(SCC(=O)N/N=C/c2ccc(C)s2)nc2ccccc21	Jurkat NFkB inh 53, Mdm2 MdmX PPI 58 | Jurkat NFkB conf inactive | Mdm2 MdmX conf 61 | FLuc counter 59
O=C(c1cn(Cc2ccccc2)nc1-c1ccccc1)N1CCN(c2ccccn2)CC1	Jurkat NFkB inh 53, Mdm2 MdmX PPI 53 | Jurkat NFkB conf inactive | Mdm2 MdmX conf 50 | FLuc counter 71
CC1=C(/C=C/C(C)=C/C=C/C(C)=C/C(=O)Nc2ccc(O)cc2)C(C)(C)CCC1	Gli-Sufu block 69.9!, CSC inhib 104.5, Jurkat NFkB inh 63.0, Mdm2 MdmX PPI 87.1 | Jurkat NFkB conf inactive | Mdm2 MdmX conf inactive
CC(=Nc1ccccc1)c1sc2ccccc2c1O	none | Jurkat NFkB conf inactive | 697 NFkB conf inactive
O=C(c1ccccc1-c1ccccc1)N1CCN(c2ccccn2)CC1	Jurkat NFkB inh 69, Mdm2 MdmX PPI 59 | Jurkat NFkB conf inactive | Mdm2 MdmX conf 58 | FLuc counter 50
CSc1nc(C)cc(OCC(=O)N/N=C/c2ccccc2O)n1	CSC inhib 89.4, Jurkat NFkB inh 52.2, Mdm2 MdmX PPI 57.9 | Jurkat NFkB conf inactive | Mdm2 MdmX conf 64.3 | FLuc counter 39.3
CCc1ccc(-c2cc(C(=O)N/N=C/c3c[nH]c4ccccc34)[nH]n2)cc1	CSC inhib inconclusive, Jurkat NFkB inh 59.6, Mdm2 MdmX PPI 62.3 | Jurkat NFkB conf inactive | Mdm2 MdmX conf 51.0 | FLuc counter 101.3
CCOc1cc(CNc2ccc3c(c2)OCCO3)cc(Br)c1OC	CSC inhib 78, Jurkat NFkB inh 59, Mdm2 MdmX PPI 76 | Jurkat NFkB conf inactive | Mdm2 MdmX conf 73 | FLuc counter 66

Screens: PubChem BioAssay, several laboratories
